Experimental data as given in PubChem BioAssay AID1159580 (chemical genetic matrix, 2015).
Several values for one entry are separate records, joined by “and”; a condition that tells them apart may be missing. Identical values can stand only once. The whole screen tested about 5,500 compounds, of which about 2,000 (36%) were called active. About 18% were inconclusive and are not listed. Cut-off read from the data, not from the text of the source: active = normalized growth mostly below about 0.91 (no sharp cut-off); inconclusive = no clear call, values can overlap the other calls; inactive = mostly above about 0.92. This is one part of the list.

Assay: chemical genetic growth profiling, strain panel (AID 1159580);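 note: tested at 20 µM; growth read once vehicle control cultures reached saturation at 30 °C; 1 = growth at the plate median or of vehicle wells; lower values mean less growth of the strain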
Details: growth OD
[1] = S. cerevisiae deletion strains, locus YDL101C, strain DUN1, hits give low values
[2] = S. cerevisiae deletion strains, locus YGR052W, strain FMP48, hits give low values
[3] = S. cerevisiae deletion strains, locus YHR030C, strain SLT2, hits give low values
[4] = S. cerevisiae deletion strains, locus YHR079C, strain IRE1, hits give low values
[5] = S. cerevisiae deletion strains, locus YHR082C, strain KSP1, hits give low values
[6] = S. cerevisiae deletion strains, locus YJL095W, strain BCK1, hits give low values
[7] = S. cerevisiae deletion strains, locus YJR066W, strain TOR1, hits give low values
[8] = S. cerevisiae deletion strains, locus YKL203C, strain TOR2, hits give low values
[9] = S. cerevisiae deletion strains, locus YLR113W, strain HOG1, hits give low values
[10] = S. cerevisiae deletion strains, locus YNL183C, strain NPR1, hits give low values
[11] = S. cerevisiae deletion strains, locus YNL207W, strain RIO2, hits give low values
[12] = S. cerevisiae deletion strains, locus YOR119C, strain RIO1, hits give low values
[13] = S. cerevisiae deletion strains, locus YOR231W, strain MKK1, hits give low values
[14] = S. cerevisiae deletion strains, locus YPL256C, strain CLN2, hits give low values

Measured: normalized growth

O=[N+]([O-])c1ccsc1Oc1cccc(C(F)(F)F)c1
active: [3] 1.26 [resistant] | [9] 0.821
inactive: S. cerevisiae deletion strains, locus YAR019C, strain CDC15, hits give low values 0.945 | S. cerevisiae deletion strains, locus YBL105C, strain PKC1, hits give low values 0.986 | S. cerevisiae deletion strains, locus YBR135W, strain CKS1, hits give low values 0.95 | S. cerevisiae deletion strains, locus YBR136W, strain MEC1, hits give low values 0.976 | S. cerevisiae deletion strains, locus YBR160W, strain CDC28, hits give low values 1.01 | S. cerevisiae deletion strains, locus YDL017W, strain CDC7, hits give low values 0.987 | S. cerevisiae deletion strains, locus YDL028C, strain MPS1, hits give low values 0.989 | [1] 0.958 | S. cerevisiae deletion strains, locus YDL108W, strain KIN28, hits give low values 0.979 | S. cerevisiae deletion strains, locus YDL132W, strain cdc53, hits give low values 0.946 | S. cerevisiae deletion strains, locus YDL214C, strain PRR2, hits give low values 0.909 | S. cerevisiae deletion strains, locus YDR052C, strain DBF4, hits give low values 0.989 | S. cerevisiae deletion strains, locus YDR054C, strain cdc34, hits give low values 0.929 | S. cerevisiae deletion strains, locus YDR226W, strain ADK1, hits give low values 0.973 | S. cerevisiae deletion strains, locus YDR477W, strain SNF1, hits give low values 0.876 | S. cerevisiae deletion strains, locus YER123W, strain YCK3, hits give low values 0.814 | S. cerevisiae deletion strains, locus YER133W, strain GLC7, hits give low values 0.831 | S. cerevisiae deletion strains, locus YFL009W, strain cdc4, hits give low values 0.925 | S. cerevisiae deletion strains, locus YFL029C, strain CAK1, hits give low values 0.94 | S. cerevisiae deletion strains, locus YFR003C, strain YPI1, hits give low values 0.984 | S. cerevisiae deletion strains, locus YFR019W, strain FAB1, hits give low values 0.927 | S. cerevisiae deletion strains, locus YFR028C, strain CDC14, hits give low values 0.955 | S. cerevisiae deletion strains, locus YGR040W, strain KSS1, hits give low values 0.857 | [2] 0.88 | S. cerevisiae deletion strains, locus YGR092W, strain DBF2, hits give low values 0.769 | [4] 0.962 | [5] 0.907 | S. cerevisiae deletion strains, locus YHR205W, strain SCH9, hits give low values 0.872 | S. cerevisiae deletion strains, locus YIL147C, strain SLN1, hits give low values 0.979 | [6] 0.861 | S. cerevisiae deletion strains, locus YJL128C, strain PBS2, hits give low values 0.939 | S. cerevisiae deletion strains, locus YJL157C, strain FAR1, hits give low values 0.887 | S. cerevisiae deletion strains, locus YJR016C, strain ILV3, hits give low values 0.952 | S. cerevisiae deletion strains, locus YJR066W, strain TOR1 (second series), hits give low values 0.71 | [7] 0.926 | S. cerevisiae deletion strains, locus YKL048C, strain ELM1, hits give low values 0.912 | S. cerevisiae deletion strains, locus YKL067W, strain YNK1, hits give low values 0.905 | S. cerevisiae deletion strains, locus YKL101W, strain HSL1, hits give low values 0.931 | S. cerevisiae deletion strains, locus YKL193C, strain SDS22, hits give low values 0.944 | [8] 0.887 | S. cerevisiae deletion strains, locus YLR133W, strain CKI1, hits give low values 0.936 | S. cerevisiae deletion strains, locus YLR403W, strain SFP1, hits give low values 0.852 | S. cerevisiae deletion strains, locus YML070W, strain DAK1, hits give low values 0.895 | S. cerevisiae deletion strains, locus YMR001C, strain CDC5, hits give low values 0.956 | S. cerevisiae deletion strains, locus YMR205C, strain PFK2 (second series), hits give low values 0.911 | S. cerevisiae deletion strains, locus YMR277W, strain FCP1, hits give low values 0.94 | S. cerevisiae deletion strains, locus YNL006W, strain LST8, hits give low values 0.946 | S. cerevisiae deletion strains, locus YNL020C, strain ARK1, hits give low values 0.925 | S. cerevisiae deletion strains, locus YNL161W, strain CBK1, hits give low values 0.972 | [10] 0.869 | [11] 0.96 | S. cerevisiae deletion strains, locus YNL222W, strain SSU72, hits give low values 0.972 | S. cerevisiae deletion strains, locus YNL307C, strain MCK1 (second series), hits give low values 0.939 | S. cerevisiae deletion strains, locus YOL078W, strain AVO1, hits give low values 0.93 | S. cerevisiae deletion strains, locus YOL136C, strain PFK27, hits give low values 0.89 | S. cerevisiae deletion strains, locus YOR061W, strain CKA2, hits give low values 0.88 | [12] 0.883 | [13] 0.849 | S. cerevisiae deletion strains, locus YOR329C, strain SCD5, hits give low values 0.984 | S. cerevisiae deletion strains, locus YPL031C, strain PHO85, hits give low values 0.842 | S. cerevisiae deletion strains, locus YPL153C, strain RAD53, hits give low values 0.846 | S. cerevisiae deletion strains, locus YPL204W, strain HRR25, hits give low values 0.845 | S. cerevisiae deletion strains, locus YPL209C, strain IPL1, hits give low values 0.984 | [14] 0.991 | S. cerevisiae deletion strains, locus YPR025C, strain CCL1, hits give low values 0.98 | S. cerevisiae deletion strains, locus YPR106W, strain ISR1, hits give low values 0.966 | S. cerevisiae deletion strains, locus YPR111W, strain DBF20, hits give low values 0.96 | S. cerevisiae deletion strains, strain NNK1, hits give low values 0.976 | S. cerevisiae deletion strains, strain TSCII, hits give low values 0.932

CCOC(=O)c1ccc(Oc2sccc2[N+](=O)[O-])cc1
inactive: S. cerevisiae deletion strains, locus YDR150W, strain NUM1, hits give low values 0.866 | [2] 0.872 | [5] 0.878 | [6] 0.772 | S. cerevisiae deletion strains, locus YJL187C, strain SWE1, hits give low values 1.02 | [7] 0.876 | S. cerevisiae deletion strains, locus YKL171W, strain NNK1, hits give low values 0.854 | [9] 0.735 | [10] 0.864 | [11] 0.862 | [12] 0.86 | [13] 0.869 | S. cerevisiae deletion strains, locus YPL055C, strain LGE1, hits give low values 0.84
active: S. cerevisiae deletion strains, locus YAL013W, strain DEP1, hits give low values 0.796 | S. cerevisiae deletion strains, locus YBR229C, strain ROT2, hits give low values 0.817 | [1] 0.77 | S. cerevisiae deletion strains, locus YEL061C, strain CIN8, hits give low values 0.442 | S. cerevisiae deletion strains, locus YGR078C, strain PAC10, hits give low values 0.811 | [3] 0.167 and 0.769 | [4] 0.852 | S. cerevisiae deletion strains, locus YHR087W, strain rtc3, hits give low values 0.848 | S. cerevisiae deletion strains, locus YJR043C, strain POL32, hits give low values 0.81 | S. cerevisiae deletion strains, locus YJR075W, strain HOC1, hits give low values 0.719 | S. cerevisiae deletion strains, locus YKL190W, strain CNB1, hits give low values 0.0675 | [8] 0.849 | S. cerevisiae deletion strains, locus YLR039C, strain RIC1, hits give low values 0.239 | S. cerevisiae deletion strains, locus YLR058C, strain SHM2 (second series), hits give low values 0.928 | S. cerevisiae deletion strains, locus YLR085C, strain ARP6, hits give low values 0.143 | S. cerevisiae deletion strains, locus YLR262C, strain YPT6, hits give low values 0.407 | S. cerevisiae deletion strains, locus YML094W, strain GIM5, hits give low values 0.747 | S. cerevisiae deletion strains, locus YMR219W, strain ESC1, hits give low values 0.848 | S. cerevisiae deletion strains, locus YMR263W, strain SAP30, hits give low values 0.867 | S. cerevisiae deletion strains, locus YNL153C, strain GIM3, hits give low values 0.849 | S. cerevisiae deletion strains, locus YNL298W, strain CLA4 (second series), hits give low values 0.241 | S. cerevisiae deletion strains, locus YNL322C, strain KRE1, hits give low values 0.931 | S. cerevisiae deletion strains, locus YNR030W, strain Alg12, hits give low values 0.341 | S. cerevisiae deletion strains, locus YOL006C, strain TOP1, hits give low values 0.102 | S. cerevisiae deletion strains, locus YPL241C, strain CIN2, hits give low values 0.446 | [14] 0.734 | S. cerevisiae deletion strains, locus YPR135W, strain CTF4, hits give low values 0.211 | S. cerevisiae strains, strain wild type, hits give low values 0.0898
